Experimental data as given in PubChem BioAssay (Tox21).
Results filed as inconclusive are left out. Calls of active or inactive are those of the source. Unless noted, calls follow the shape of the dose curve; as a rule, active = well fitted curve in the direction sought with a large enough effect in the repeat runs; inconclusive = weak or mixed curves; inactive = no such curve, though single readings can be large; an effect the other way counts as inactive or inconclusive.

Tests used:
[1] = qHTS assay to identify small molecule agonists of the peroxisome proliferator-activated receptor delta (PPARd) signaling pathway - cell viability counter screen (AID 743211); settings: PPARd-bla HEK293H viability, CellTiter-Glo luminescence, 17 h; series mostly up to 62.6 µM; also: nearly all actives have a fitted effect of over 55% in size
Procedure, shortened: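 Tox21 library compounds, delivered in DMSO, were incubated 17 h with PPARd-bla HEK293H cells; cytotoxicity was taken from CellTiter-Glo luminescence read 30 min after reagent addition.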

[2] = biological target: Peroxisome proliferator-activated receptor delta (Homo sapiens) (UniProt Q03181); test: qHTS assay to identify small molecule agonists of the peroxisome proliferator-activated receptor delta (PPARd) signaling pathway (AID 743212; calls by dose curve); settings: HEK293H PPARd-UAS-bla, beta-lactamase FRET ratio, 17 h; series mostly up to 62.6 µM
Sequence of Peroxisome proliferator-activated receptor delta (Homo sapiens) (Q03181 whole entry, looked up): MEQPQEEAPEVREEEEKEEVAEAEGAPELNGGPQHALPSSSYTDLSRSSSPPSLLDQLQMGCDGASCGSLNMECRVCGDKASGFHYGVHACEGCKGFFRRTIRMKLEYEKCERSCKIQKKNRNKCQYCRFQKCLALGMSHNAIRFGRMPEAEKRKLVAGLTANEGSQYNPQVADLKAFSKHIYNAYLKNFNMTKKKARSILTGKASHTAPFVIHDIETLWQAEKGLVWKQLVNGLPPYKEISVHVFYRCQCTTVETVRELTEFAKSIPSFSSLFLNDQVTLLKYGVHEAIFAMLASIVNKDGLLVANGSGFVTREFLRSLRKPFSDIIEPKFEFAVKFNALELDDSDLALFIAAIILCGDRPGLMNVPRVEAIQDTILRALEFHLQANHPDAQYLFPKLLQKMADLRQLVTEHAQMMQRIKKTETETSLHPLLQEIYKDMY
Procedure, shortened: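 Read-out: beta-lactamase FRET fluorescence after 2 h room-temperature incubation with LiveBLAzer B/G substrate. Cells were HEK293H carrying a UAS-bla reporter for PPARd, treated at 37 C with DMSO-dissolved compounds.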

[3] = qHTS assay to identify small molecule antagonists of the peroxisome proliferator-activated receptor delta (PPARd) signaling pathway - cell viability counter screen (AID 743213); settings: PPARd-bla HEK293H viability, CellTiter-Glo luminescence, 17 h; series mostly up to 62 µM; also: nearly all actives have a fitted effect of over 50% in size
Procedure, shortened: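 Agonist-stimulated (L165041, 300 nM final) HEK293H PPARd UAS-bla cells are exposed to compounds for 17 h at 37 C, and ATP-based luminescence (CellTiter-Glo) from the same wells reports cytotoxicity.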

[4] = biological target: Peroxisome proliferator-activated receptor delta (Homo sapiens) (UniProt Q03181); test: qHTS assay to identify small molecule antagonists of the peroxisome proliferator-activated receptor delta (PPARd) signaling pathway (AID 743215; active = well fitted inhibition curve with a large enough effect in the signal ratio in the repeat runs, not every such curve was filed as active; the % refers to the signal ratio); settings: HEK293H PPARd-UAS-bla, beta-lactamase FRET ratio, antagonist, 17 h; series mostly up to 62 µM
Procedure, shortened: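 HEK293H GeneBLAzer PPARd UAS-bla reporter cells; cpd + L165041 300 nM final, 17 h 37 C; LiveBLAzer B/G FRET substrate 2 h RT; fluorescence intensity read-out. Antagonist mode.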

[5] = qHTS assay to identify small molecule antagonists of the farnesoid-X-receptor (FXR) signaling pathway - cell viability counter screen (AID 743221; active = well fitted cell-killing curve with a large enough effect in the repeat runs, not every such curve was filed as active; also: nearly all actives have a fitted effect of over 50% in size); settings: FXR-bla HEK293T viability, CellTiter-Glo luminescence, 16 h; series mostly up to 62.6 µM
Procedure, shortened: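 Cytotoxicity is taken from ATP luminescence (CellTiter-Glo, 30 min, room temperature) in FXR-bla HEK 293T cells previously incubated 16 h at 37 C with compound and chenodeoxycholic acid at 50 uM final.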

[6] = biological target: Vitamin D3 receptor (Homo sapiens) (UniProt P11473); test: qHTS assay to identify small molecule antagonists of the vitamin D receptor (VDR) signaling pathway (AID 743223; active = well fitted inhibition curve with a large enough effect in the signal ratio in the repeat runs, not every such curve was filed as active; the % refers to the signal ratio); settings: VDR-UAS-bla HEK293T, beta-lactamase FRET ratio, 16 h; series mostly up to 61 µM
Sequence of Vitamin D3 receptor (Homo sapiens) (P11473 whole entry, looked up): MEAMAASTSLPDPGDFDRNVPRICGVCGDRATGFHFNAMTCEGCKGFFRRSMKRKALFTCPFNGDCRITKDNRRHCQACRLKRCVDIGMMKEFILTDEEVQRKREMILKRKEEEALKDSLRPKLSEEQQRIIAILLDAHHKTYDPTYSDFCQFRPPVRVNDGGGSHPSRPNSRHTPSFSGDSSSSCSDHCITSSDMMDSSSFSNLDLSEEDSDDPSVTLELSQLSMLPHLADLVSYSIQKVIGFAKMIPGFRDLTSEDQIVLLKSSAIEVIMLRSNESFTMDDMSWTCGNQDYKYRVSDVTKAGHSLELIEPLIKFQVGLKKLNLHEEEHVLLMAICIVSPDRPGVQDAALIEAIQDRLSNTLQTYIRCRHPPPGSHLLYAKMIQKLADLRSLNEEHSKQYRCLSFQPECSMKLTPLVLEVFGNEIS
Procedure, shortened: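 Quantitative HTS in VDR-bla reporter cells stimulated with 1alpha,25-dihydroxyvitamin D3, 3 nM final. Compound exposure 16 h, 37C, 5% CO2. Read-out: beta-lactamase FRET substrate fluorescence, 2 h RT.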

[7] = qHTS assay to identify small molecule agonists of the vitamin D receptor (VDR) signaling pathway - cell viability counter screen (AID 743224); settings: VDR-bla HEK293T viability, CellTiter-Glo luminescence, 16 h; series mostly up to 62.6 µM; also: nearly all actives have a fitted effect of over 50% in size
Procedure, shortened: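 Cytotoxicity counter screen: VDR-bla cells, 16 h compound exposure at 37C, 5% CO2; CellTiter-Glo luminescence, 30 min RT, same wells as bla read.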

[8] = qHTS assay to identify small molecule antagonists of the vitamin D receptor (VDR) signaling pathway - cell viability counter screen (AID 743225); settings: VDR-bla HEK293T viability, CellTiter-Glo luminescence, 16 h; series mostly up to 61 µM; also: nearly all actives have a fitted effect of over 50% in size
Procedure, shortened: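 Same-well multiplex: following 16 h treatment of HEK 293T cells carrying a UAS-driven beta-lactamase reporter with compound and agonist (3 nM final), and a 2 h FRET substrate step, CellTiter-Glo was added and luminescence read after 30 min.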

[9] = qHTS assay to identify small molecule agonists of the NFkB signaling pathway (AID 1159509; active = well fitted curve in the direction sought with a large enough effect in the signal ratio in the repeat runs, not every such curve was filed as active; the % refers to the signal ratio); settings: NFkB-bla ME-180 cells, beta-lactamase FRET ratio, 5 h; series mostly up to 61 µM
Procedure, shortened: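 Readout: FRET fluorescence, 405 nm excitation, 460/530 nm emission; beta-lactamase expression disrupts FRET. Cells: ME-180 stably carrying NF-kB-driven bla reporter. Compound exposure 5 hr, 37 C, 5% CO2.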

[10] = qHTS assay to identify small molecule agonists of the NFkB signaling pathway - cell viability counter screen (AID 1159515; calls by dose curve; also: nearly all actives have a fitted effect of over 55% in size); settings: NFkB-bla ME-180 viability, CellTiter-Glo luminescence, 5 h; series mostly up to 61 µM
Procedure, shortened: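 ME-180 NFkB-bla cells, 2,000/well; overnight attach; compound 5 hr, 37 C/5% CO2; LiveBLAzer substrate 1.5 hr RT; then CellTiter-Glo in same wells, 30 min RT, luminescence read.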

[11] = qHTS assay to identify small molecule agonists of the endoplasmic reticulum stress response signaling pathway (AID 1159516; active = well fitted activation curve with a large enough effect in the signal ratio in the repeat runs, not every such curve was filed as active; the % refers to the signal ratio); settings: ESRE-bla HeLa, ER stress beta-lactamase reporter, 5 h; series mostly up to 61 µM
Procedure, shortened: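 HeLa ESRE-bla reporter line; cpd 5 h, 37 C/5% CO2; LiveBLAzer B/G FRET substrate 2 h RT; ex 405, em 460/530 nm.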

[12] = qHTS assay to identify small molecule agonists of the endoplasmic reticulum stress response signaling pathway - cell viability counter screen (AID 1159517; calls by dose curve); settings: ESRE-bla HeLa viability, CellTiter-Glo luminescence, 5 h; series mostly up to 61 µM
Procedure, shortened: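 Steps: seed 1,500 ESRE-bla HeLa cells per well; incubate overnight at 37 C, 5% CO2; add compounds in DMSO for 5 hr; run FRET substrate 2 hr RT; add CellTiter-Glo, wait 30 min, read luminescence.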

[13] = qHTS assay to identify small molecule antagonists of the retinoid-related orphan receptor gamma (ROR-gamma) signaling pathway - cell viability counter screen (AID 1159520); settings: Tet-on RORgamma CHO cells viability, ATP luminescence, 16 h; series mostly up to 92.4 µM; also: nearly all actives have a fitted effect of over 50% in size
Procedure, shortened: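 Tet-on ROR gamma CHO cells were given compounds for 2 hr, then doxycycline hyclate at 1 uM final, and incubated 16 hr at 37 C. Viability was measured as ATP content by CellTiter-Glo luminescence.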

[14] = biological target: Nuclear receptor ROR-gamma (Homo sapiens) (UniProt P51449); test: qHTS assay to identify small molecule antagonists of the retinoid-related orphan receptor gamma (ROR-gamma) signaling pathway (AID 1159521; also: nearly all actives have a fitted effect of over 50% in size; also: potency is read from the fitted curve at half-maximal effect); settings: Tet-on RORgamma CHO cells, RORE-luciferase, 16 h; series mostly up to 92.4 µM
Procedure, shortened: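 Inducible-expression reporter assay: doxycycline (1 uM final) switched on RORγ in CHO cells bearing a ROR response element-luciferase construct, with test compounds present from 2 h beforehand. Decreased luminescence after 16 h defined antagonist activity.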

[15] = qHTS assay to identify small molecule agonists of the AP-1 signaling pathway (AID 1159526; calls by dose curve; also: potency is read from the fitted curve at half-maximal effect); settings: ME-180 AP-1-bla reporter, beta-lactamase FRET ratio, 5 h; series mostly up to 76.8 µM
[16] = qHTS assay to identify small molecule agonists of the farnesoid-X-receptor (FXR) signaling pathway - cell viability counter screen (AID 743218); settings: FXR-bla HEK293T viability, CellTiter-Glo luminescence, 16 h; series mostly up to 62.6 µM; also: nearly all actives have a fitted effect of over 45% in size
Procedure, shortened: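 Luminescence from CellTiter-Glo, read after 30 min at RT, reports viability of GeneBLAzer FXR-UAS-bla HEK 293T cells treated 16 h with compounds in the wells used for the beta-lactamase reporter.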

[17] = biological target: Vitamin D3 receptor (Homo sapiens) (UniProt P11473); test: qHTS assay to identify small molecule agonists of the vitamin D receptor (VDR) signaling pathway (AID 743222; calls by dose curve); settings: HEK293T VDR-UAS-bla, beta-lactamase FRET ratio, 16 h; series mostly up to 63.5 µM
Procedure, shortened: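 Beta-lactamase reporter readout (LiveBLAzer B/G FRET, 2 h RT) in VDR-bla cells after 16 h compound treatment at 37C, 5% CO2; cells pre-incubated 4 h before pin transfer of DMSO solutions.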

[18] = qHTS assay to identify small molecule agonists of the AP-1 signaling pathway - cell viability counter screen (AID 1159525; calls by dose curve; also: nearly all actives have a fitted effect of over 55% in size); settings: ME-180 (cervical carcinoma) AP-1-bla cells viability, ATP luminescence, 5 h; series mostly up to 76.8 µM
Procedure, shortened: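 Same-well cytotoxicity counter screen of the Tox21 10K library in ME-180 cells. The readout is ATP-dependent luminescence after 5 h compound treatment. Data are normalised to DMSO and tetra n-octyl ammonium bromide controls.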

[19] = biological target: Bile acid receptor (Homo sapiens) (UniProt Q96RI1); test: qHTS assay to identify small molecule antagonists of the farnesoid-X-receptor (FXR) signaling pathway (AID 743217; active = well fitted inhibition curve with a large enough effect in the signal ratio in the repeat runs, not every such curve was filed as active; the % refers to the signal ratio); settings: HEK293T FXR-UAS-bla, beta-lactamase ratio, CDCA-stimulated, 16 h; series mostly up to 62.6 µM
Sequence of Bile acid receptor (Homo sapiens) (Q96RI1 whole entry, looked up): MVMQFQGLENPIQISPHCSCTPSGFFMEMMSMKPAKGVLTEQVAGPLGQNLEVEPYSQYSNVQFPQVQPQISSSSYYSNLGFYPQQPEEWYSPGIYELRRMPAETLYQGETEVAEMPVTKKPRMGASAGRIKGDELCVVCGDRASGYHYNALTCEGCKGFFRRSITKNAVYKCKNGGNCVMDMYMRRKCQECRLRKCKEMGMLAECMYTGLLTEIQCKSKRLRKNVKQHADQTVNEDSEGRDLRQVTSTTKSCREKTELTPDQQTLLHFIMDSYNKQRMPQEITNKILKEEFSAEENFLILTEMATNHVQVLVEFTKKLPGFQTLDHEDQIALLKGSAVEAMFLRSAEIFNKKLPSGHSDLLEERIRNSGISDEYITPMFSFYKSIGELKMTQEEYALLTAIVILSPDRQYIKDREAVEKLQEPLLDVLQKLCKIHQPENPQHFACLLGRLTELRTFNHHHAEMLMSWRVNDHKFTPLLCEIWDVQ
Procedure, shortened: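 Read-out: beta-lactamase FRET fluorescence (LiveBLAzer B/G substrate, 2 h, room temperature) in GeneBLAzer FXR-UAS-bla HEK 293T cells. Compounds were co-dosed with 50 uM chenodeoxycholic acid (final) and incubated 16 h at 37 °C.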

[20] = biological target: Bile acid receptor (Homo sapiens) (UniProt Q96RI1); test: qHTS assay to identify small molecule agonists of the farnesoid-X-receptor (FXR) signaling pathway (AID 743220; active = well fitted activation curve with a large enough effect in the signal ratio in the repeat runs, not every such curve was filed as active; the % refers to the signal ratio); settings: HEK293T FXR-UAS-bla, beta-lactamase FRET ratio, 16 h; series mostly up to 62.6 µM
Procedure, shortened: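 FXR-UAS-bla HEK 293T cells carrying a UAS-driven beta-lactamase reporter were plated for 5 h at 37C/5% CO2, then exposed to DMSO-dissolved Tox21 10K compounds for 16 h at 37C. A LiveBLAzer B/G FRET substrate was loaded for 2 h at room temperature before fluorescence reading.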

Measured: Potency

CCCN(CCC)N=O
not listed: [16] | [17] | [18] | [19] | [20]
inactive: all other assays above

BrCCBr
not listed: [7] | [18] | [19] | [20]
inactive: all other assays above

O=[N+]([O-])c1ccc([As](=O)(O)O)cc1
not listed: [14] | [19] | [20]
inactive: all other assays above

CCCCOC(=O)c1ccccc1C(=O)OCCCC
inactive: [1] | [3] | [5] | [6] | [8] | [9] | [10] | [11] | [12] | [13] | [14]

Clc1ccccc1Cl
not listed: [7] | [10]
inactive: all other assays above

O=C(NC(=O)c1c(F)cccc1F)Nc1cc(Cl)c(OC(F)(F)C(F)C(F)(F)F)cc1Cl (stereo not given)
not listed: [2] | [4] | [7] | [15] | [18]
inactive: all other assays above

[O-][Cl+2]([O-])O
not listed: [2] | [4] | [7] | [14] | [17] | [18]
inactive: all other assays above

CN(N=O)c1ccccc1
not listed: [7] | [18]
inactive: all other assays above

CCC12COCN1COC2
not listed: [18] | [19] | [20]
inactive: all other assays above

Cc1cccc([N+](=O)[O-])c1
not listed: [4] | [14] | [17] | [18]
inactive: all other assays above

CCCCCOC(=O)c1ccccc1C(=O)OCCCCC
not listed: [2] | [4] | [15] | [18] | [19] | [20]
inactive: all other assays above

CC(C)OC(=O)Nc1cccc(Cl)c1
not listed: [15] | [17] | [18]
inactive: all other assays above

Cc1ccc([N+](=O)[O-])cc1C
not listed: [16] | [17] | [18]
inactive: all other assays above

CCCC1COC(Cn2cncn2)(c2ccc(Cl)cc2Cl)O1 (stereo not given)
active: [14] 43.3 µM
not listed: [7] | [17] | [18]
inactive: all other assays above

CN1C(=O)CN=C(c2ccccc2)c2cc(Cl)ccc21
not listed: [2] | [4] | [17] | [18]
inactive: all other assays above

CC(NC(C)(C)C)C(=O)c1cccc(Cl)c1 (stereo not given)
active: [15] 36.8 µM
not listed: [2] | [4] | [18] | [19] | [20]
inactive: all other assays above

O=c1n(Cl)c(=O)n(Cl)c(=O)n1Cl
not listed: [16] | [18] | [19] | [20]
inactive: all other assays above

CC(=O)C=C(C)C
not listed: [2] | [4] | [16] | [17] | [18] | [19] | [20]
inactive: all other assays above

CC(C)C1(C)N=C(c2nc3ccccc3cc2C(=O)O)NC1=O (stereo not given)
not listed: [16] | [18]
inactive: all other assays above
